Tgondii IFNg – T. gondii growth inhibition with IFN-gamma, primary screen, cell-based. AID 1259416, 2018. Toxoplasma gondii growth in IFN-gamma-treated host cells; active compounds read low. hit rate 3.8% among 69,000. activity change, negative = inhibition, % (test concentration not listed); in the data active = activity change below about -70%, passing the limit was not always enough;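 note: host cells are HeLa cells infected with Toxoplasma gondii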
* = called active by the depositor; i = inactive. This is one part of a sample in which hits are shown more often than they occur.

SMILES	Tgondii IFNg
COc1ccccc1NC(=O)N1C[C@H](O)COC[C@H]2O[C@H](CC(=O)N3CCC(Cc4ccccc4)CC3)CC[C@@H]21	-28
Cc1ccc(C)c(-c2coc(-c3ccc(NC(=O)Nc4ccc(C)c(F)c4)cc3)n2)c1	1
Cc1ccc(-c2nc(CNS(=O)(=O)c3c(C)cc(C)cc3C)c(C)o2)cc1	-23
Cc1ccc(NC(=O)Nc2ccc(OCc3ccccc3)cc2)cc1NS(C)(=O)=O	-46
c1ccc(CN2CCOC3(CCN(Cc4ccncc4)CC3)C2)nc1	8
Cc1ccc(C2c3[nH]c4ccccc4c3CCN2C(=O)C2CC2)cc1 (stereo not drawn)	146
CC(Oc1ccc(-n2cnnn2)cc1)C(=O)N(C)CC1OCCc2ccccc21 (stereo not drawn)	3
CCc1ccccc1NC(=O)C1=C(C)C(=O)OC12CCN(Cc1ccccc1)CC2	184
COc1coc(CN2CCCC(CCc3ccccc3C)C2)cc1=O (stereo not drawn)	-14
Cn1ccc2c(-c3ccc(C(=O)O)cn3)ccnc21	12
CC(C)n1cnc2c(NCC3CC3)nc(C3CCN(C(=O)c4cccc(F)c4F)CC3)cc21	-39
COCCNC(=O)c1ccc(-c2nc(CN3CCN(c4ccccc4)CC3)c(C)o2)cc1	-4
O=C(Cc1cc(Br)sc1Br)Nc1cccc(C(F)(F)F)c1	-65
Cc1oc(C2CCN(C(=O)Cc3c(F)cccc3Cl)CC2)nc1C(=O)N1CCCC1	-73*
CN(C)C(=O)N1CCN(C)C(c2nnc3ccc(C(=O)N4CCCC4)cn23)C1 (stereo not drawn)	-16
CCCN(CCC)c1nc(-c2ccc(OC)cc2)nc2ccccc12	-36
O=C(Cn1ncc2c(N3CCCC3)ncnc21)Nc1cccc(F)c1	7
CC(CCn1cccn1)Nc1ccc(-c2nccn2C)nn1 (stereo not drawn)	-24
OC1(c2cccnc2)CCN(c2ncc(-c3cccs3)c(-c3cccnc3)n2)CC1	70
Cc1ccc(-c2nc(C)c(CCNC(=O)C(=O)Nc3ccccc3)s2)cc1	-24
CCN1CCN(CC(=O)N2CCOC(Cc3ccc(OC)cc3)C2)CC1 (stereo not drawn)	5
COCCN(CCOC)C(=O)c1ccc2ccc(N3CCC(C)CC3)n2c1	-88*
CC(C)CC(NC(=O)OCC1c2ccccc2-c2ccccc21)C(=O)O (stereo not drawn)	0
CCOC(=O)C1CCN(C(=O)c2nc(-c3ccc(Cl)cc3)n3c2CCCCC3)CC1	-69
Cc1cccc(C(=O)N2CCc3c([nH]c4ccccc34)C2c2cccc(C)c2)c1 (stereo not drawn)	i
SMILES	Tgondii IFNg
O=C(O)C1CN(Cc2ccc(Cl)cc2)C1	28
COc1ccc(-c2nc3c(s2)CN(S(=O)(=O)c2cc(C)cc(C)c2)CC3)cc1	-116*
COc1ccc(-c2cn(CC[C@@H]3CC[C@@H](NC(=O)c4cnccn4)[C@H](CO)O3)nn2)cc1	-14
CO[C@@H]1CN(C)C(=O)c2cc(NC(=O)Nc3ccccc3F)ccc2OC[C@@H](C)N(C(=O)c2cnccn2)C[C@H]1C	44
COc1ccc(-c2nc(CN3C(=O)C(O)(c4ccccc4)c4ccccc43)c(C)o2)cc1 (stereo not drawn)	-78*
Cc1ccc2[nH]c(C(=O)NCc3cccnc3)c(NC(=O)c3ccc(Cl)cc3)c2c1	-16
C=CCN1CCCC12CCCN(C(=O)c1occc1C)C2 (stereo not drawn)	-12
Clc1ccc(-c2cn[nH]c2C2CCCNC2)cc1 (stereo not drawn)	1
COc1ccc(S(=O)(=O)N(C)C[C@H]2OCCCC[C@H](C)Oc3ccc(NC(=O)Cc4ccccc4)cc3C(=O)N([C@H](C)CO)C[C@@H]2C)cc1	-84*
CCCc1nnc(SCC(=O)NC2CC3CCC2C3)o1 (stereo not drawn)	-14
O=C(c1cccc(Cn2cccn2)c1)N1CCO[C@@H]2CCCC[C@H]21	6
Cc1ccsc1C(=O)N1CC[C@@]2(C[C@H](OCc3cccnc3)CO2)C1	17
Cc1oc(-c2ccccc2Cl)nc1COc1ccc(N2CCOC2=O)cc1	-12
CCCCc1nnc(NC(=O)C2CC(=O)N(CCc3c[nH]c4ccc(C)cc34)C2)s1 (stereo not drawn)	-28
COCCn1c(C)cc2cc(NC(=O)c3cnn4cc(C)cnc34)ccc21	-24
Cc1oc(-c2ccc(C(=O)NCc3ccccn3)cc2)nc1CN1CCN(c2ccccc2)CC1	-29
CC(C)c1ccc(C(=O)Nc2ccccc2)cc1	-9
Cc1ccccc1NC(=O)c1c(O)c2cccnc2n(-c2cccc(F)c2)c1=O	-94*
Cc1ccc(S(=O)(=O)NCc2cccc(OCC3CCCO3)c2)s1 (stereo not drawn)	13
O=c1sc2ccccc2n1CCCOc1ccccc1	-10
CCSc1ncc(CN2C[C@@H]3CCCN3C[C@@H]2Cc2ccccc2)cn1	-44
CCN(CC)c1ncnc2c1cnn2CC(=O)Nc1cccc(F)c1	-75*
CN(Cc1ccco1)C1CCCC2CN(S(=O)(=O)c3ccc(F)cc3)CC21 (stereo not drawn)	23
O=C(C1CCCCC1)N1CCC1c1nc(-c2cccnc2)no1 (stereo not drawn)	18
O=C1NCCN(S(=O)(=O)NCc2ccccc2)C1Cc1ccccc1 (stereo not drawn)	-8
SMILES	Tgondii IFNg
CCN1C(=O)CCc2cc(NS(=O)(=O)c3ccc4c(c3)OCCO4)ccc21	-54
COc1ccccc1OC(C)(C)C(=O)N1CCC(O)(CN(C)C)C1 (stereo not drawn)	-1
Cc1ccc(S(=O)(=O)Nc2ccc3c(c2)CCC(=O)N3C)cc1Cl	-39
CCc1nc(OCC(=O)Nc2cc(F)ccc2F)c2ccccc2n1	8
CCOc1ccc(S(=O)(=O)c2ccc(Cl)cc2)cc1	16
O=C(O)C(Cc1ccccc1)NC1=NCCN1 (stereo not drawn)	310
CCc1ccccc1S(=O)(=O)N1CCc2nc(-c3ccc(OC)cc3)sc2C1	-92*
CN(C)c1ccc(C(=O)NCc2cccnc2)cc1	-4
CCC1(O)CC2CN(CCc3c([nH]c4ccccc34)C(C(=O)OC)(c3cc4c(cc3OC)N(C)C3C(O)(C(=O)OC)C(C(=O)OC)C5(CC)C=CCN6CCC43C65)C2)C1 (stereo not drawn)	-86*
CS(=O)(=O)N(CCCC(=O)NCc1ccco1)c1cc(Cl)ccc1Cl	99
Cc1ccc(C2c3[nH]c4ccccc4c3CCN2C(=O)c2ccc(Br)cc2)cc1 (stereo not drawn)	246
COC(=O)c1c(NCc2ccc3c(c2)OCO3)c2cccc(Cl)c2[nH]c1=O	82
CCCOc1ccc(-c2noc(-c3c(O)c4ccccc4n(CC)c3=O)n2)cc1	84
NC1(C(=O)O)CCN(Cc2ccc(-c3ccn[nH]3)s2)C1 (stereo not drawn)	-3
CC(c1ccccc1)n1c(SCC(=O)c2csc3ccccc23)n[nH]c1=O (stereo not drawn)	-79*
Cc1nc(NS(C)(=O)=O)sc1C(=O)N[C@H](C)Cn1c(=O)oc2ccccc21	16
CCOc1ccc(CNC(=O)c2nc(Nc3ccccc3)c3ccccc3n2)cc1	-52
O=C(NC12CC3CC(CC(C3)C1)C2)c1cccnc1	6
N#Cc1c(NC(=O)C2CC(=O)OC23CCCCC3)sc2c1CCCCC2 (stereo not drawn)	-91*
CCCCCCCCCCOC1CCS(=O)(=O)C1 (stereo not drawn)	-84*
COc1ccc2c(c1)CCC/C2=N\NC(N)=S	-99*
Cc1nn(C)c(C)c1C(=O)NCc1cccnc1N(C)CCc1ccccn1	-9
CCS(=O)(=O)N1CCO[C@@H]2[C@H]1CC[C@H]2OCC(=O)N1CCCC1	4
CN(C)C1COC2(CCN(C(=O)c3ccn(C)n3)CC2)C1 (stereo not drawn)	76
O=C(NC(=S)Nc1ccc2c(c1)CCC2)c1ccccc1	-5
CN(C)Cc1ccccc1OCc1cn([C@@H]2CN[C@H](C(=O)O)C2)nn1	13

High-throughput results deposited in PubChem BioAssay by Broad Institute.
